Measurements: PubChem BioAssay
Activity calls are given as the source filed them.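 How the source made its calls, unless noted: active means fluorescence slope higher than the sample average by over 3 SD (cut at about -0.22 in these data, passing the limit was not always enough); inactive means the rest.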

Tests used:
[1] = inhibitors of TNFa-induced NFkB p65 translocation, primary screen, imaging, HUVEC, MLSMR starter and 10KST1 sets (AID 438;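 active means inhibition above 20% together with a positive visual image hit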;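 further: compound added about 3h40 before a 20 min TNFalpha stimulation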;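 on inhibition: signal is the nuclear over cytoplasmic p65 intensity ratio per well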); conditions: HUVEC TNFa-induced p65 nuclear translocation; cell count: measured here: nuclei count (cytotoxicity indicator), at 2.08 µM; inhibition: at 2 µM, stronger effect = higher value, 0% TNFa-plus-vehicle, 100% no-TNFa wells
[2] = reduction of polyQ htt aggregates in cells – imaging, exon1htt(103Q)mCFP cells, high-content imaging, primary screen (AID 483;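 active means visual image review flags a hit and inhibition of aggregation exceeds 20%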;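 further: compound exposure lasted 3 days before fixation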;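 on nuclei count: percent of the per-plate median nuclei count of sample wells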); conditions: exon1htt(103Q)mCFP cell line, aggregate imaging, at 2 µM; inhibition of aggregation: stronger effect = higher value; nuclei count: measured here: cell count, toxicity
[3] = endothelial E-selectin expression blockers – imaging, HUVEC, immunofluorescence, MLSMR starter and 10KST1 sets, primary screen (AID 487;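 active means visually confirmed hit in the image check and inhibition above 20%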;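 on inhibition: signal is fraction of cell area covered by stained E-selectin grains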;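 on nuclei count: 100% = median nuclei count of all wells on the same plate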); conditions: HUVEC TNFalpha-induced E-selectin immunofluorescence imaging, at 2 µM; inhibition: stronger effect = higher value; nuclei count: measured here: cell number, toxicity
[4] = molecular target: Voltage-gated potassium channel subunit beta-2 (Rattus norvegicus) (UniProt P62483); assay: inhibitors of rat Kvbeta2 reductase activity – biochemical, NADPH fluorescence, primary screen (AID 622); conditions: recombinant KvBeta, 4-cyanobenzaldehyde reduction, at 10 µM, stronger effect = higher value;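 further: slope of raw intensity against log time taken from 70 to 1610 s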
Voltage-gated potassium channel subunit beta-2 (Rattus norvegicus), sequence (P62483 whole entry, looked up): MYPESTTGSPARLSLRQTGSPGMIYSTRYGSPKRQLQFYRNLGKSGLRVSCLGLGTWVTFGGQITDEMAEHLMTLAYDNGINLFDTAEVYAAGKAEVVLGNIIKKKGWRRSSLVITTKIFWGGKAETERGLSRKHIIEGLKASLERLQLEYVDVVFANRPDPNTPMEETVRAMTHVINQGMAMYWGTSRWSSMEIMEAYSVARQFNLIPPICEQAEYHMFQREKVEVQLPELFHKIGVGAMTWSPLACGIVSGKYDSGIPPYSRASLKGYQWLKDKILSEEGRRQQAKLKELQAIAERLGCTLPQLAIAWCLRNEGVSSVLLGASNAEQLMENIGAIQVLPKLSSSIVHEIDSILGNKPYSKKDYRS

[5] = molecular target: Voltage-gated potassium channel subunit beta-2 (Rattus norvegicus) (UniProt P62483); assay: enhancers of rat Kvbeta2 NADPH turnover – biochemical, NADPH fluorescence, primary screen (AID 623;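 active means NADPH fluorescence slope more negative than the mean of all samples by about 3 SD, 99.7% confidence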;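 further: fluorescence intensity change per second fitted from 20 to 320 s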); conditions: Recombinant KvBeta, NADPH fluorescence decrease slope, 10 min; at 10 µM; stronger effect = lower value
[6] = molecular target: Alpha-2C adrenergic receptor (Homo sapiens) (UniProt P18825); assay: compounds altering alpha2C-coupled GIRK flux – cell-based, HEK293 alpha2C/GIRK1/2, thallium flux, primary screen (AID 624;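 active means fluorescence slope after compound addition differing from the mean of all screened samples at 99.7% confidence, in either direction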;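 further: slope of fluorescence ratio to pre-addition baseline per second over 15 to 24 s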); conditions: thallium flux BTC fluorescence, at 10 µM, actives lie on both sides
Alpha-2C adrenergic receptor (Homo sapiens), sequence (P18825 whole entry, looked up): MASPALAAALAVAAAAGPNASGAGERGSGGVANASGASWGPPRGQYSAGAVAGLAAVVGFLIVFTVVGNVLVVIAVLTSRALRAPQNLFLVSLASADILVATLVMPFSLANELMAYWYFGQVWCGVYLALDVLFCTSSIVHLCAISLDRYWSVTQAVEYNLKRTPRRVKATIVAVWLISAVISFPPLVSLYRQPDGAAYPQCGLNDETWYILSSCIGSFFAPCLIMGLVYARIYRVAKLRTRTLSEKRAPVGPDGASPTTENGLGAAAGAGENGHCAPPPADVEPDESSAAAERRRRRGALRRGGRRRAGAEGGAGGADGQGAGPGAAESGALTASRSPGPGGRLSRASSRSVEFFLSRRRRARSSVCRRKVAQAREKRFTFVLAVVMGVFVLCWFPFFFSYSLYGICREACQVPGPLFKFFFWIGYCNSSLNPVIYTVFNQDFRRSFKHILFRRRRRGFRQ

[7] = blockers of RIG-like receptor reporter activation – cell-based, Sendai virus stimulus, luciferase, 10K MLSCN set, TLR/RLR signaling modifier project, primary screen (AID 602276;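 active means inhibition at or above 50% at 10 µM; inactive means inhibition below 50%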;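 further: firefly luciferase from ISG56 promoter only with Renilla not read in this screen; 0% = Sendai virus plus DMSO and 100% = medium plus DMSO without virus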); conditions: HEK293 RL24 IRF3 luciferase reporter, at 10 µM, stronger effect = higher value
[8] = TLR3 IRF3 reporter activation blockers – cell-based, poly I:C stimulus, luciferase, 10K MLSCN set, primary screen (AID 602277;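 active means inhibition of the reporter signal at or above 50%; inactive means inhibition below 50%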); conditions: HEK293-TLR3 RL24 IRF3 luciferase reporter, at 10 µM, stronger effect = higher value

Row | Compound | cell count [1] | inhibition [1] | inhibition of aggregation [2] | nuclei count [2] [%] | inhibition [3] | nuclei count [3] [%] | fluorescence slope [4] | NADPH fluorescence slope [5] | slope [6] | inhibition [7] | inhibition [8]
1 | Cn1c(=O)n(CCN2CCOCC2)c(=O)c2c1nc1n2CCN1c1ccccc1 | 362 | 14% (inactive) | 27.9% (inactive) | 98.5 | -33.7% (inactive) | 132 | -0.564 (inactive) | 2.6e-05 (inactive) | 0.00592 (inactive) | -6.67% (inactive) | 3.62% (inactive)
2 | O=S(=O)(c1cccc2nsnc12)N1CCN(c2ncccn2)CC1 | 573 | -15.2% (inactive) | 5.1% (inactive) | 99.7 | -93.3% (inactive) | 120 | -0.408 (inactive) | -4.2e-05 (inactive) | 0.00508 (inactive) | 12.7% (inactive) | 31.3% (inactive)
3 | Cn1c(=O)c2c([nH]c(=O)n2C)n(C)c1=O | 364 | 1.7% (inactive) | 2.6% (inactive) | 104 | 16.9% (inactive) | 101 | -0.435 (inactive) | -0.000114 (inactive) | 0.00554 (inactive) | 18% (inactive) | 20.1% (inactive)
4 | COc1ccc(-n2c(Cc3cccn3C)nnc2SCC(=O)NCC2CCCO2)cc1 (configuration not stated) | 846 | 1.8% (inactive) | 21.3% (inactive) | 103 | -182% (inactive) | 130 | -0.56 (inactive) | -3.5e-05 (inactive) | 0.00701 (inactive) | 8.65% (inactive) | 32% (inactive)
5 | Cc1ccnc2c(N3C(=O)C4C5C=CC(C5)C4(C)C3=O)cccc12 (configuration not stated) | 630 | -6.5% (inactive) | -2.2% (inactive) | 94.9 | -13.1% (inactive) | 111 | -0.556 (inactive) | -1.1e-05 (inactive) | 0.00676 (inactive) | 5.21% (inactive) | 28.5% (inactive)
6 | Cc1ccc(NC(=O)CSc2nnc(-c3ccncc3)n2C)cc1C | 822 | -13.9% (inactive) | 18.5% (inactive) | 85 | -44.4% (inactive) | 130 | -0.591 (inactive) | 4.1e-06 (inactive) | 0.00642 (inactive) | -15.3% (inactive) | -22.4% (inactive)
7 | CCCCCCn1c(SCC(=O)OC)nc2c1c(=O)[nH]c(=O)n2C | 502 | -5.9% (inactive) | 25.4% (inactive) | 71.7 | 5% (inactive) | 91.4 | -0.42 (inactive) | -5.2e-05 (inactive) | 0.00477 (inactive) | 9.4% (inactive) | 31.6% (inactive)
8 | Cc1ccc2c(CC(=O)OCc3csc(C)n3)coc2c1 | 367 | 0.2% (inactive) | 7.3% (inactive) | 92.6 | – | 106 | -0.44 (inactive) | 2.3e-05 (inactive) | 0.00641 (inactive) | 6.62% (inactive) | 30% (inactive)
9 | COc1ccc(NC(=O)CSc2nnc(-c3ccccc3)n2N)cc1 | 438 | 0% (inactive) | 4.9% (inactive) | 103 | -13.6% (inactive) | 114 | -0.38 (inactive) | 9.8e-06 (inactive) | 0.00577 (inactive) | 15.8% (inactive) | 24% (inactive)
10 | Cc1cc(C)cc(-n2nnc(C(=O)NCc3ccco3)c2N)c1 | 500 | 0.2% (inactive) | -20.1% (inactive) | 119 | -36.2% (inactive) | 107 | -0.557 (inactive) | -1.1e-05 (inactive) | 0.00643 (inactive) | -5.79% (inactive) | 100% (active)
11 | O=C(O)CCc1ccc(-c2ccc(F)cc2)n1CC(=O)O | 411 | 7.9% (inactive) | 0.9% (inactive) | 97 | – | 142 | -0.462 (inactive) | -0.000309 (inactive) | 0.00527 (inactive) | 10.3% (inactive) | 19.7% (inactive)
12 | C=CCn1c(N)c(C(=O)NCCC2=CCCCC2)sc1=S | 450 | 6.6% (inactive) | -12.8% (inactive) | 104 | 4% (inactive) | 116 | -0.626 (inactive) | -1.2e-05 (inactive) | 0.00668 (inactive) | 0.338% (inactive) | -64.6% (inactive)
13 | CCOC(=O)N1CCN(CC(=O)Nc2cc(C)nn2-c2nc3ccccc3s2)CC1 | 859 | 9.9% (inactive) | -38.2% (inactive) | 101 | -132% (inactive) | 122 | -0.609 (inactive) | 2.4e-05 (inactive) | 0.00559 (inactive) | 13.7% (inactive) | 27.3% (inactive)
14 | Cc1cc(C)n(-c2ccc(C(=O)Oc3ccc4c(c3)OCO4)cc2)n1 | 440 | 3.3% (inactive) | 17.6% (inactive) | 100 | – | 148 | -0.468 (inactive) | -2.1e-05 (inactive) | 0.00555 (inactive) | 7.51% (inactive) | 1.41% (inactive)
15 | O=C(CSc1nnc(CNC(=O)c2cccs2)o1)NC1CCCC1 | 613 | -14.4% (inactive) | 10.3% (inactive) | 93.1 | -2.3% (inactive) | 123 | -0.318 (inactive) | -5e-05 (inactive) | 0.00569 (inactive) | 16.7% (inactive) | 12.5% (inactive)
16 | CNS(=O)(=O)c1cccc(C(=O)OCC(=O)c2cc(C)n(-c3ccc4c(c3)OCO4)c2C)c1 | 406 | 2.5% (inactive) | -7.6% (inactive) | 97.3 | – | 156 | -0.436 (inactive) | -4.7e-05 (inactive) | 0.0143 (active) | -1.89% (inactive) | 10.6% (inactive)
17 | O=C(O)c1cccc(NS(=O)(=O)c2ccc3nnn(O)c3c2)c1 | 435 | 10.6% (inactive) | -5.7% (inactive) | 108 | – | 152 | -0.403 (inactive) | -5.1e-06 (inactive) | 0.00611 (inactive) | 12.9% (inactive) | 18.7% (inactive)
18 | CN(Cc1cccs1)C(=O)CCc1ccc(S(=O)(=O)N2CCOCC2)cc1 | 475 | 1% (inactive) | -10.3% (inactive) | 94 | -10.9% (inactive) | 114 | -0.466 (inactive) | -3.6e-05 (inactive) | 0.00394 (inactive) | -6.32% (inactive) | 14.6% (inactive)
19 | CCOC(=O)CC(=O)Nc1c(C)cc(C)cc1C | 270 | 7.5% (inactive) | 12.8% (inactive) | 87.4 | 6.5% (inactive) | 105 | -0.416 (inactive) | 6.4e-05 (inactive) | 0.00527 (inactive) | -9.54% (inactive) | 2.4% (inactive)
20 | CC(CCc1ccccc1)NC(=O)CSc1nc(N)cc(N)n1 (configuration not stated) | 253 | -6% (inactive) | -23.7% (inactive) | 10.8 | -41.5% (inactive) | 99.2 | -0.483 (inactive) | -4.4e-05 (inactive) | 0.00545 (inactive) | 8.76% (inactive) | 10.6% (inactive)
21 | O=C(OCc1nnc(-c2ccc(Cl)cc2)o1)c1ccc(=O)n(Cc2ccccc2)n1 | 413 | 1.7% (inactive) | 3% (inactive) | 99.3 | – | 160 | -0.44 (inactive) | -5e-05 (inactive) | 0.00426 (inactive) | -5.01% (inactive) | -8.16% (inactive)
22 | CC1CCN(CCc2nc3cc(NS(=O)(=O)c4ccc(F)cc4)ccc3n2C)CC1 | 392 | 6.1% (inactive) | 13.2% (inactive) | 97.6 | -31.1% (inactive) | 106 | -0.5 (inactive) | -3.1e-05 (inactive) | 0.00517 (inactive) | 5.27% (inactive) | 16% (inactive)
23 | Cc1onc(-c2ccccc2)c1C(=O)Nc1sc2c(c1C(N)=O)CCC2 | 404 | 4.8% (inactive) | -0.6% (inactive) | 107 | – | 139 | -0.282 (inactive) | -1.9e-05 (inactive) | 0.00375 (inactive) | 8.08% (inactive) | -31.8% (inactive)
24 | O=C1C(c2ccncc2)=C(O)c2ccccc21 | 302 | -8.6% (inactive) | 1.9% (inactive) | 73 | 0.7% (inactive) | 91.1 | -0.333 (inactive) | -1.1e-05 (inactive) | 0.00364 (inactive) | 4.51% (inactive) | -0.387% (inactive)
25 | Cc1cccc(NS(=O)(=O)c2cc(C(=O)OCC(=O)Nc3cc(C)on3)ccc2C)c1 | 427 | 7.9% (inactive) | 3.7% (inactive) | 99.6 | – | 125 | -0.498 (inactive) | -3.2e-05 (inactive) | 0.00536 (inactive) | 25.1% (inactive) | 2.98% (inactive)
26 | CN(Cc1ccccc1)C(=O)c1ccc2c(c1)OCO2 | 414 | 10.6% (inactive) | -8.8% (inactive) | 108 | – | 156 | -0.595 (inactive) | -2e-05 (inactive) | 0.0038 (inactive) | 2.22% (inactive) | -20.3% (inactive)
